# From PubChem
# Shown are actives, neighbours in structure and some others; about 8% of the full set was active somewhere.
# Gal4-VP16 FLuc: Gal4-VP16 reporter inhibition counter-screen; Drosophila S2 Gal4-VP16 UAS-luciferase, luminescence, 20 h; Potency, µM (top dose mostly 53.6 µM), for inactives: at the top dose activity, negative = inhibition, actives largely listed as inhibitors; 3.5% of 310,000 active;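 further: Gal4-VP16 expression switched on by copper sulfate through the metallothionein promoter; potency means the concentration at half of the fitted maximal effect; nearly all actives have a fitted effect of over 50% in size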
# Coupling enz: coupling enzyme interference in Giardia aldolase counter-screen; 0.67% of 290,000 active; coupling enzyme system counterscreen, AmpLite Red fluorescence; activity change, negative = inhibition, % at 58.2 µM, hits read low; in the data active means activity change below about -30%
#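 Fluorescence at 525 nm excitation and 598 nm emission measured inhibition of the coupled detection system without aldolase. Compounds (at 57.5 uM final) were preincubated 10 min at room temperature with coupling enzyme reagent before a 20 min substrate/AmpLite Red step.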
# ELG1 repair inh: ELG1-dependent DNA repair inhibition. HEK293T ELG1-luciferase reporter, luminescence, 16 h; DNA damage induced by 5-fluorouridine. Potency, µM (highest dose often 46.1 µM), for the others: top-dose activity change, negative = inhibition, actives largely listed as inhibitors. 2.3% of 330,000 active. AID 504467; further: potency means the concentration at half of the fitted maximal effect; nearly all actives have a fitted effect of over 55% in size
#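 HEK293T cells expressing luciferase-tagged ELG1 (2,000/well) received 5-Fluorouridine plus compound or DMSO for 16 hr at 37 °C. Luciferase was read by ONE-Glo luminescence after 30 min at room temperature.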
# RORgamma inh: blocks mouse ROR gamma transcriptional activity; P51450; Drosophila S2 Gal4-RORgamma UAS-luciferase reporter, 20 h; Potency, µM (series often up to 53.6 µM), inactives show at the highest dose activity change, negative = inhibition, usual class: inhibitors; 5.4% of 310,000 active; further: potency means the concentration at half of the fitted maximal effect; nearly all actives have a fitted effect of over 60% in size
#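 Luminescence from a UAS-regulated Photinus luciferase reporter in stably transfected Drosophila Schneider cells is measured; decreased signal marks ROR gamma inhibition. Fusion expression is induced by 700 uM copper sulfate for 20 hr.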
# TSHR antag: human thyrotropin receptor antagonism; TSHR-expressing cells, TSH-stimulated cAMP HTRF, 2 h; hits give low values; AID 504810; 0.2% of 330,000 active; activity change, negative = inhibition, % at 11.5 µM; P16473;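 active means activity change below a set negative limit, meaning inhibition stronger than a set level, cut at about -70% in these data; inconclusive means activity change between two set negative limits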
# Target sequence (P16473 whole entry, looked up): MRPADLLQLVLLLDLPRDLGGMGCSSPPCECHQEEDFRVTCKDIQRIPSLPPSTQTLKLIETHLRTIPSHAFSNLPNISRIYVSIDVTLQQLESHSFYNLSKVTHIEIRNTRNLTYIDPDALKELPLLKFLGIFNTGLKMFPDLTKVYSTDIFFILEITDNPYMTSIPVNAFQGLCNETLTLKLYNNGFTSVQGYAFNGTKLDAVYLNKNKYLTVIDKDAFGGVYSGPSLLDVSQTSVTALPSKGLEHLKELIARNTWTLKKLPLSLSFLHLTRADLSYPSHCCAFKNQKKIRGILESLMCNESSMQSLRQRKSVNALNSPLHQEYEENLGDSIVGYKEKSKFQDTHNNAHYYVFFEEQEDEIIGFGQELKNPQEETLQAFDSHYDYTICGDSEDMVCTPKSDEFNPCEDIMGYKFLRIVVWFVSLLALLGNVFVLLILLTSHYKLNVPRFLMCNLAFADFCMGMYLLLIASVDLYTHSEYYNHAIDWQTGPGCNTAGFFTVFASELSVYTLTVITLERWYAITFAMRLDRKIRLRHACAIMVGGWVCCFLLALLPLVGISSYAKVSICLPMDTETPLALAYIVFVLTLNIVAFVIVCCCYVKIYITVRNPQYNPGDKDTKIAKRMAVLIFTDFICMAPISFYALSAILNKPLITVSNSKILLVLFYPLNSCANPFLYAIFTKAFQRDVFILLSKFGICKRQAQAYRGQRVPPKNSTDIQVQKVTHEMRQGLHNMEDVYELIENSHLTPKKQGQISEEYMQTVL
#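 Freshly harvested TSHR cells receive pin-tooled compound, then EC80 TSH at 4nM final. After 2 hours at 37 deg C, antibody in lysis buffer and cAMP-d2 are added; 30 minutes at ambient temperature precede the HTRF read.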
# Starred values were filed as active, the others as inactive; ? = inconclusive; . = no result given; [ ] = dose if it differs, or a comment. Unless noted, the call rests on the fitted dose curve; in most records, active means well fitted curve in the direction sought with a large enough effect; inconclusive means small, poorly fitted or top-dose-only effect, or another doubt; inactive means no such curve, though single readings can be large; an effect the other way counts as inactive or inconclusive. On the % scale 0 is the no-effect control and ±100 the full control effect.
SMILES,Gal4-VP16 FLuc,Coupling enz,ELG1 repair inh,RORgamma inh,TSHR antag
CCc1cccc(NS(=O)(=O)c2c(C)nc3sc(CC)nn3c2=O)c1,0%,5,-12%,?,10
COc1cc(OC)c(C2CC(=O)N3CN(c4ccc(C)cc4)CSC3=C2C#N)cc1OC (stereo not given),19%,-31*,8%,-21%,-14
S=C(Nc1ccccc1Cl)NC1CCC(NC(=S)Nc2ccccc2Cl)CC1 (stereo not given),0%,2,5%,-31%,3
COCCN(Cc1ccccc1)C(=O)C1CCN(S(=O)(=O)c2ccc3c(c2)OCCO3)CC1,.,.,-1%,.,4
CCOc1ccc(NC(=O)c2sc3nc(C)nc(N4CCOCC4)c3c2C)cc1,?,-1,13µM*,?,-2
COC(=O)c1ccc(C(=O)NC(=S)Nc2nc3c(s2)CC(C)CC3)cc1 (stereo not given),2µM*,16,?,1µM*,15
Cc1csc(=Nc2cccnc2)n1Cc1ccco1,8%,3,-2%,-4%,-9
COc1cccc(C(NC(C)=O)c2ccc3cccnc3c2O)c1 (stereo not given),5µM*,0,?,2.8µM*,7
CC1(C)N=C(N)N=C(N)N1c1ccc(OCCCOc2ccccc2)c(Cl)c1,-11%,-3,2.6µM*,31%,6
COc1ccc(NC(C)=O)cc1NC(C)c1nc2sc(C)c(C)c2c(=O)[nH]1 (stereo not given),-3%,-28,21µM*,10µM*,38
COc1ccc(C/C(C)=N/NC(=S)Nc2ccc(C)c(C)c2)cc1,10µM*,2,?,?,2
CC(=O)NCCNc1ncnc2ccc(-c3ccc4c(c3)OCO4)cc12,-3%,-5,.,?,.
Cn1c(=O)oc2cc(S(=O)(=O)NCCC(=O)NC3CCCc4ccccc43)ccc21 (stereo not given),-11%[0.365 µM],-23,-2%,4%,-5
CSc1ncc(Cl)c(C(=O)Nc2nnc(SC/C=C/c3ccccc3)s2)n1,-14%,15,-11%,2%,?
COC(=O)C/C=C\[C@H](C)[C@@H](OCc1ccccc1Br)C(C)C,-6%[10 µM],0,.,-18%[10 µM],.
O=C(NCc1cccs1)C1CCC(=O)N(Cc2cccc(C(F)(F)F)c2)C1 (stereo not given),8%,7,26%,20%,41
CCc1ccc(NC(=O)C2CCCN(S(=O)(=O)c3ccc4c(c3)CC(C)N4C(C)=O)C2)cc1 (stereo not given),-11%,-1,?,-30%,?
COC(=O)N1CCC2(CCCN(Cc3ccc(C#N)cc3)C2)CC1,5%,1,.,-11%,.
CCOC(=O)[C@@H]1[C@H]2COc3cc(OC)ccc3[C@H]2N2C(=O)N(c3ccc(Br)cc3)C(=O)[C@]12C,.,.,?,.,-16
COc1ccc(N2CCN(CCCNC(=O)Cn3c(=O)c4cccn4c4ccccc43)CC2)cc1,8%,1,7%,-10%,4
CCN(CC)S(=O)(=O)c1ccc(N2CCN(S(=O)(=O)c3ccc4c(c3)OCCO4)CC2)nc1,-16%,2,9.2µM*,25%,-21
CC(C)NC(=O)c1onc(CSc2ccc(C(C)C)cc2)c1C(=O)O,20µM*,17,0%,?,-5
c1ccc(Nc2cc(-c3ccccc3)nc3ncnn23)cc1,?,11,-3%,16µM*,-11
COc1cc(C(=O)NC(C)CCc2ccccc2)cc(OC)c1OC (stereo not given),1%,1,-2%,-10%,5
COc1cc(/C=C2/C(=N)N3C=CSC3=NC2=O)ccc1OCCOc1ccc(NC(C)=O)cc1,-10%,2,-3%,-5%,-10
SMILES,Gal4-VP16 FLuc,Coupling enz,ELG1 repair inh,RORgamma inh,TSHR antag
S=C(NN=C(C1CC1)C1CC1)Nc1ccccc1,18µM*,-1,?,11µM*,-13
O=C1C(Cc2ccccc2)NC(=S)N1c1ccccc1 (stereo not given),?,1,3%,11µM*,15
Nc1ccc(Cl)cc1[N+](=O)[O-],0%,.,.,39%,.
CC1CCN(c2nc(/C=C/c3ccccc3)nc3ccccc23)CC1,?,1,-14%,16µM*,-3
Cn1c(=O)[nH]c(=O)c2c1nc([N+](=O)[O-])n2Cc1ccccc1,5.6µM*,-45*,15µM*,4µM*,-29
CCN(c1ccccc1)S(=O)(=O)c1ccc(C(=O)Nc2nnc(-c3ccco3)o2)cc1,-7%,18,?,0.1µM*,23
O=C(CSc1nnc(-c2ccccc2)n1Cc1ccco1)NCc1ccc2c(c1)OCO2,0%,-5,16µM*,10%,8
O=C(CSc1nnc(C2CCCCC2)o1)Nc1ccccc1Cl,?,2,?,8%,-4
O=C(C1CCCN(S(=O)(=O)c2ccc(F)cc2)C1)N1CCCCCC1 (stereo not given),-2%,.,-3%,12%,-11
COc1cc(/C=N/NC(N)=S)ccc1OC(=O)c1ccc(C)cc1,?,0,?,20µM*,-11
Cc1cc(C)cc(NC(=S)N2CCN(Cc3ccccc3)CC2)c1,?,-1,4%,7.1µM*,-5
CCC1(CC)Cc2ccccc2-c2nc(CN(C)C)[nH]c(=O)c21,7.1µM*,-1,?,6.3µM*,0
CCN(CC(=O)Nc1c(F)cccc1F)C(=O)CNC(=O)c1cccc(C)c1,11%,3,11%,-1%,6
Cn1c(=O)c(=O)n(C)c2cc(S(=O)(=O)CCC(=O)Nc3c(F)c(F)c(F)c(F)c3F)ccc21,3%,.,?,3%,1
Cc1c2oc3c(C)ccc(C(=O)N[C@@H]4C(=O)N[C@@H](C(C)C)C(=O)N5CCC[C@@H]5C(=O)N(C)CC(=O)N(C)[C@@H](C(C)C)C(=O)O[C@H]4C)c3nc-2c(C(=O)N[C@@H]2C(=O)N[C@@H](C(C)C)C(=O)N3CCC[C@@H]3C(=O)N(C)CC(=O)N(C)[C@@H](C(C)C)C(=O)O[C@H]2C)c(N)c1=O,-5%,-27,.,?,.
O=C(Cc1cccs1)N1CCN(c2nc(-c3ccc(Cl)cc3)cs2)CC1,?,3,?,13µM*,-16
